Results reported in PMC4336329 (PLoS ONE, 2015).
The campaign covered roughly 310,000 compounds. About 14,000 (4.5%) showed an effect of 50% or more. The effect is printed as a negative number. Shown is part of a subset that was picked to be rich in strong results.

Target: human ether-à-go-go-related gene (hERG) potassium channel (human, UniProt Q12809)
Assay: primary screen, population patch clamp on CHO cells stably expressing hERG; higher = less effect of the substance
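Note: peak tail current of the secondary pulse compared with the same well before compound.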

Chain of human ether-à-go-go-related gene (hERG) potassium channel (Q12809 whole entry, looked up): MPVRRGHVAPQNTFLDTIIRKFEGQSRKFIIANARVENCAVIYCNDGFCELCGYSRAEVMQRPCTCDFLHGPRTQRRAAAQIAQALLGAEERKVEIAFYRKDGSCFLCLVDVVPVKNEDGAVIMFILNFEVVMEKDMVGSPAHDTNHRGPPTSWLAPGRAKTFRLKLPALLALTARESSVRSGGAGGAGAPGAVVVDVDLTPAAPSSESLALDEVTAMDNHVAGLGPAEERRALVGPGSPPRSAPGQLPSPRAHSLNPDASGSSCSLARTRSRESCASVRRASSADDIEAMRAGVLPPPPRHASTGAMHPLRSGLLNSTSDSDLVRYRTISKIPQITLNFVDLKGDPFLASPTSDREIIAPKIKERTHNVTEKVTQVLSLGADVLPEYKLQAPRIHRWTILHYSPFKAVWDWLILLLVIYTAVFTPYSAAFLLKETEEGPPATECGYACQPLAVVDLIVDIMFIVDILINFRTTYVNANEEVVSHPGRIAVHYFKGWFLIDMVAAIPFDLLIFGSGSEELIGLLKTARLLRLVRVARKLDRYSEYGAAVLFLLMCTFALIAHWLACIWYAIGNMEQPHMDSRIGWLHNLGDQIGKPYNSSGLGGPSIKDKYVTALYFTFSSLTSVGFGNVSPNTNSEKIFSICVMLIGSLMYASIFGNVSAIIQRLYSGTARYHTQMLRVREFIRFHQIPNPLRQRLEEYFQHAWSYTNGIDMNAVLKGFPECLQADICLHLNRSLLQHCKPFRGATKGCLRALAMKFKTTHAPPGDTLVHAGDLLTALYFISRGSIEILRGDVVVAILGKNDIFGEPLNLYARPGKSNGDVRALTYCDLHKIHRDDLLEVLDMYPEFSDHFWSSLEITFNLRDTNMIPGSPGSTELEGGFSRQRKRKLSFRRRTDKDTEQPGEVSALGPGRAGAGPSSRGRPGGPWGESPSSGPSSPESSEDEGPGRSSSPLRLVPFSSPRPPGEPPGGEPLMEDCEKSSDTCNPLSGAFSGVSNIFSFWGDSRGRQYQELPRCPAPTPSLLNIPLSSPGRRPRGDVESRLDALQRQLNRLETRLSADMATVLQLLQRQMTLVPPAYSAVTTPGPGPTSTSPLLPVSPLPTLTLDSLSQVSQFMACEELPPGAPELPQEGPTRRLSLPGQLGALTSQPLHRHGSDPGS

| Structure (SMILES) | hERG current change (%, negative = inhibition) at 10uM |
| --- | --- |
| Cc1ccc(-c2csc(N3CCN(c4cc5c(cc4Cl)nc(-c4ccncc4)n5CCN4CCCCC4)CC3)n2)cc1 | 10.5% |
| O=C(CSc1ccc(-c2cccs2)nn1)Nc1ccccc1 | -35% |
| Cc1cccc(C)c1OCc1cc(C(=O)N2CCC(c3ccncc3)CC2)no1 | -55.8% |
| O=C(CN1C(=O)NC2(CCCCC2)C1=O)N1CCN(S(=O)(=O)c2cccc(F)c2)CC1 | -61.8% |
| COC(=O)C1=C(C(=O)OC)[C@@H]2N(C)c3ccc(OC)cc3[C@@]23C[C@@H](C(=O)OC)N(C(=O)c2cccs2)C3=N1 | -68.3% |
| OC(CN1CCN(c2ncc(C(F)(F)F)cc2Cl)CC1)c1ccccc1 (centres unmarked) | -58% |
| Cc1ccc(-c2nn(-c3cccc(F)c3)cc2CNCCc2ccncc2)o1 | -53.6% |
| CCCN1CCN(C(=O)c2cn(CC(C)C)c(=O)c3cc(OC)c(OC)cc23)CC1 | -41.1% |
| COC(=O)c1cc(Cl)c(NC(=O)/C=C/c2ccc(Cl)cc2Cl)cc1OC | -10.9% |
| CCOC(=O)c1nn(-c2ccccc2C)c(=O)cc1OCC(=O)N1CCN(c2ccccc2)CC1 | -24.6% |
| CCN(CC(=O)NCc1cccs1)C(=O)/C=C/c1ccc(OC)c(OC)c1 | -23.5% |
| CCc1noc(C)c1C(=O)NNC(=O)c1ccccc1F | 21% |
| C/C=C(\C)C(=O)NCCN1C2=NC[C@H](C(C)C)N2C[C@H]1Cc1ccc(O)cc1 | 23.1% |
| CCn1cc(C(=O)N2CCN(C3CCCCC3)CC2)c2cc(OC)c(OC)cc2c1=O | -20.6% |
| COC(=O)c1ccccc1NC(=O)c1ccc(Cn2cc(Cl)cn2)o1 | 4.21% |
| CN1CCc2nc(N)c(C#N)c(-c3ccccc3)c2C1 | -7.5% |
| O=S(=O)(NCc1ccco1)c1cccc(S(=O)(=O)N2CCCCC2)c1 | -32.2% |
| Cc1nc2ccccc2nc1OCC(=O)Nc1cc(C(F)(F)F)ccc1N1CCOCC1 | 0.222% |
| COc1cc2c(c(OC)c1OC)-c1ccc(O)c(=O)cc1C(NC(C)=O)CC2 (centres unmarked) | 13.7% |
| CN1CCN(CC(=O)NC23CC4CC(CC(C4)C2)C3)CC1.Cl | 4.19% |
| COc1ccc(NC(=O)CN2CCN(c3ccc(F)cc3)CC2)cc1 | -4.62% |
| CC(C)c1ccccc1OCC(=O)NCC(c1cccs1)N1CCOCC1 (centres unmarked) | -50.2% |
| O=C(Nc1cccc(C(=O)N2CCN(c3cccc(Cl)c3)CC2)c1)c1ccccc1 | 4.69% |
| O=C(Nc1ccc(Cl)cc1)N1CCN(C(=O)C2CCCO2)CC1 (centres unmarked) | 14.9% |

| Structure (SMILES) | hERG current change (%, negative = inhibition) at 10uM |
| --- | --- |
| COc1cccc(/C=N/NC(=O)COc2cccc3cccnc23)c1O | 0.232% |
| CCOc1ccc(NC(=S)N(CCc2ccncc2)C(C)C)cc1 | -50.6% |
| O=C(c1ccccn1)N1CCCC(N2CCN(c3cccc(C(F)(F)F)c3)CC2)C1 (centres unmarked) | -28.8% |
| Cc1ccc(-c2nc(CSCC(=O)NC3CCN(Cc4ccccc4)CC3)c(C)o2)cc1 | -44% |
| CC(=O)Nc1ccc(N=Nc2ccccc2)cc1 | 8.44% |
| COc1ccccc1CNC(=O)C1CC2Cn3c(nc4cc5ccccc5cc43)C2N1C (centres unmarked) | -43.8% |
| CSc1ncccc1C(=O)Nc1ccc(S(=O)(=O)N2CCCC2)cc1 | -16.6% |
| CCc1nnc(NC(=O)CSc2nc3[nH]c(=O)cc(O)c3s2)s1 | -0.838% |
| O=C(c1ccc(Br)o1)N1CCN(C/C=C/c2ccccc2)CC1 | -61.8% |
| COc1ccc(CCC(=O)N2CCN(C(=O)c3ccccc3)CC2)cc1 | 5.76% |
| Cc1ccc(CNC(=O)CCC2CCCN(Cc3ccc4cccc(F)c4n3)C2)o1 (centres unmarked) | -52.1% |
| O=C(NCCN1CCOCC1)c1cc(-c2ccc(Cl)s2)nc2ccccc12 | -5.22% |
| CCn1c(NC2CCCCC2)nc2ccccc21 | -15% |
| CN1CCN(C(=O)C2=C[C@H](c3coc4ccccc4c3=O)C[C@H](OCCCCO)O2)CC1 | -20.3% |
| CSc1ccccc1OCc1cc(C(=O)N2CCC(c3ccncc3)CC2)no1 | -58.5% |
| O=c1[nH]c(CSc2nnc(-c3ccncc3)n2Cc2ccco2)nc2ccccc12 | -58.2% |
| COc1ccc(/C=C/C(=O)Nc2cc(S(=O)(=O)N3CCOCC3)ccc2N2CCCC2)cc1OC | -40.3% |
| CN1CCc2c(n(CC(O)CNCc3ccccc3)c3ccccc23)C1=O.Cl (centres unmarked) | -52.8% |
| O=C(CCCN1C(=O)c2ccccc2C1=O)Nc1ccc(S(=O)(=O)N2CCCCC2)cc1 | -28.8% |
| O=c1cc(-c2ccccc2)nc(N2CCCCC2)[nH]1 | -13.7% |
| C=CCn1c(SCC(=O)Nc2cc(C)on2)nc2sc(C)c(C)c2c1=O | -0.759% |
| O=C(CCN1C(=O)c2ccccc2C1=O)NCCCn1ccnc1 | 11.3% |
| COc1cc(NC(=O)CSc2nc(=O)n(CCN3CCOCC3)c3c2CCC3)cc(OC)c1 | -41.9% |
| CN1CCN(C(=O)/C(=C/c2cccc([N+](=O)[O-])c2)NC(=O)c2ccccc2)CC1 | -72.6% |

| Structure (SMILES) | hERG current change (%, negative = inhibition) at 10uM |
| --- | --- |
| COc1ccc([N+](=O)[O-])cc1N(CC(O)CN(CC(C)C)CC(C)C)S(=O)(=O)c1ccccc1 (centres unmarked) | -1.91% |
| O=C(O)CC(CC(=O)Nc1ccc2ccccc2n1)c1ccccc1 (centres unmarked) | 9.58% |
| O=C(CS(=O)(=O)c1cn(Cc2ccc(F)cc2)c2ccccc12)N1CCCCC1 | -0.405% |
| COc1ccc(Br)cc1C(=O)Nc1ccccc1-c1ccccc1 | -2.5% |
| Cl.O=C(NN1CCN(Cc2ccccc2Cl)CC1)c1ccc(Br)cc1 | 18.3% |
| C=CCNC(=S)N1CCC(C(=O)c2ccc(F)cc2)CC1 | -44.4% |
| Cc1ccccc1-c1cc(C(=O)N/N=C/c2cccnc2)c2ccccc2n1 | -3.87% |
| O=C(NCCc1c[nH]c2ccccc12)C1CCN(S(=O)(=O)c2ccc(F)cc2)CC1 | -28.3% |
| O=C(CSc1nnc(CNC(=O)c2ccco2)o1)Nc1ccc(F)cc1F | 8.95% |
| COc1ccc(/C=N/NC(=O)Cn2cnc3ccccc3c2=O)cc1OC | -6.77% |
| Cc1cc(OCC(=O)NCc2ccccn2)c2c(C)cc(=O)oc2c1 | -7.15% |
| CCOc1ccc(NC(=S)NCCN2CCN(Cc3ccccc3)CC2)cc1 | -62.3% |
| CCCCOc1ccc(-n2nc(C)cc2C)nn1 | -16.3% |
| CC(C)c1ccc(C(=O)CC2(O)C(=O)N(CN3CCOCC3)c3ccccc32)cc1 (centres unmarked) | 10.4% |
| CCOC(=O)N1CCN(C(=O)CSc2ccc(-c3ccncc3)nn2)CC1 | -0.414% |
| O=C(c1cc(-c2ccc(Cl)cc2)nc2ccccc12)N1CCC1 | -59.7% |
| CSc1ccccc1NC(=O)Cc1ccccc1 | 13.8% |
| COc1ccc(-c2onc(C)c2-c2cnn(-c3ccccc3)c2)c(O)c1 | 3.71% |
| Cc1cc(OCC(=O)NCc2ccncc2)c2c(C)cc(=O)oc2c1 | -30.1% |
| Cc1ccc(NC(=O)CCN2C(=O)c3cccc4cccc(c34)C2=O)cc1 | 9.71% |
| COC(=O)c1sccc1NC(=O)c1c(-c2ccccc2)noc1C | -26.5% |
| CCOc1ccc(CN2CCNC(=O)C2CC(=O)O)cc1 (centres unmarked) | 11.1% |
| COc1ccc(C[C@H]2CN3C(=NC[C@H]3C)N2CCNC(=O)CCC2CCCCC2)cc1 | -69% |
| CCN(CC)CC#CCC(OC)(c1ccccc1)c1ccccc1.Cl | -32.5% |

| Structure (SMILES) | hERG current change (%, negative = inhibition) at 10uM |
| --- | --- |
| CC[n+]1ccccc1/C=C/Nc1ccccc1.[I-] | -44.7% |
| COc1cc(/C=N/NC(=O)c2ccoc2C)ccc1OCCN1CCCCC1 | -31.6% |
| Cc1cnc(NC(=O)CC2CCCC2)s1 | 21.5% |
| O=C(C1=C[C@@H](c2ccc(Br)cc2)C[C@@H](OCc2ccc(CO)cc2)O1)N1CCN(Cc2ccc3c(c2)OCO3)CC1 | -9.55% |
| CCNCCNc1ccc([N+](=O)[O-])c2cccnc12 | -22.8% |
| Cc1ccccc1N1CCN(C2CCCN(C(=O)CCC(F)(F)F)C2)CC1 (centres unmarked) | -47.3% |
| O=C(O)C(=O)O.Oc1ccccc1CN1CCN(C(O)(c2ccccc2)c2ccccc2)CC1 | -46% |
| O=C(C[n+]1cc(-c2ccc(Br)cc2)n2c1CCCCC2)c1ccccc1.[Br-] | -9.11% |
| CC(C)(C)NCCCOc1ccc(Cl)cc1C(C)(C)C.O=C(O)C(=O)O | 1.96% |
| Cc1cc(C)n(CC(=O)c2ccccc2)c(=O)c1C#N | 10.9% |
| Cc1cc(NN)nc(NS(=O)(=O)c2ccccc2)n1 | 25.7% |
| CCN(CC)C(=O)CSc1nnc(-c2cc(-c3ccc(Cl)cc3)nc3ccccc23)o1 | -3.85% |
| Cn1cnnc1SCc1cccc(Br)c1 | 0.347% |
| O=C(Nc1ccc([N+](=O)[O-])cn1)c1cc(-c2cccc(Cl)c2)nc2ccccc12 | -8.44% |
| COc1ccc(CCNC(=O)C(C)n2nc(C)c3c(C)n(-c4ccc(C)cc4)nc3c2=O)c(OC)c1 (centres unmarked) | -58.6% |
| COc1ccccc1-c1nnc2sc(COc3ccc(Cl)cc3)nn12 | -37.8% |
| N=c1c(S(=O)(=O)c2ccc(F)cc2)cc2c(=O)n3ccccc3nc2n1CC1CCCO1 (centres unmarked) | -40.8% |
| CCOC(=O)c1cc2sccc2n1CC(=O)N1CCN(C(=O)c2ccco2)CC1 | -48.2% |
| CCc1nc(CN2CCN(c3ccc(C(F)(F)F)cn3)CC2)c(C)[nH]1 | -55.6% |
| C=CCN1C(=O)C(CC(=O)O)SC1=Nc1c(C)n(C)n(-c2ccccc2)c1=O (centres unmarked) | 1.73% |
| COC(=O)c1ccc2nc(C)cc(Nc3ccc(N(C)C)cc3)c2c1.Cl | -67.1% |
| Cc1cc(C)cc(NC(=O)CCCN2C(=O)C(c3ccccc3)Oc3cccnc32)c1 (centres unmarked) | -1.03% |
| COc1ccc(CNC(=O)C2(CC3CC(c4ccccc4)=NO3)CCN(C(=O)Cc3ccc(F)cc3)CC2)cc1 (centres unmarked) | 18.1% |
